# Laboratory results reported in PubChem BioAssay (EPA / NIEHS).
# Records with an inconclusive call do not appear. Some compounds were tested as several samples or in several runs, with calls that do not always agree. Active and inactive are the calls of the source. The calls were made as follows: active = hit-call score of the fitted dose curve at least 0.9, where 1 is the maximum; inconclusive = response in the unintended direction; inactive = score below 0.9.
# Legend:
# [1] = ACEA_ER_AUC_viability: ACEA Biosciences xCELLigence Real-Time Cell Analysis on Estrogen Receptor Agonism for Viability (AID 2283782);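 also: hit means loss of impedance signal meaning reduced cell growth or viability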
# Summary of the method: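 T47D cells preconditioned in phenol red-free RPMI with charcoal-stripped FBS, then dosed with 8-point 1:4 series from 100 uM (up to 0.5% DMSO). Impedance monitored up to ~80 h; area-under-curve loss versus DMSO taken as viability.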
# [2] = ACEA_AR_antagonist_AUC_viability: ACEA Biosciences xCELLigence Real-Time Cell Analysis on Androgen Receptor Antagonism for Viability (AID 2283776);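 also: 22Rv1 human prostate cancer cells growing on impedance electrode plates; hits lower the growth signal relative to DMSO meaning cytotoxicity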
# Summary of the method: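 Real-time electrical impedance tracks 22Rv1 proliferation after continuous compound exposure (top 100 uM final, 1:4 steps, 8 concentrations). The 80 h area-under-curve serves as the cytotoxicity readout relative to DMSO.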
# [3] = ACEA_AR_agonist_AUC_viability: ACEA Biosciences xCELLigence Real-Time Cell Analysis on Androgen Receptor Agonism for Viability (AID 2283775);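 as to AC50: viability read 80 hours after compound addition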
# Summary of the method: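 Real-time impedance tracking of 22Rv1 growth, readings every 5 min for 5 h then hourly; area-under-curve viability endpoint at 80 hours, relative to DMSO. Compounds at eight concentrations, 1:4 steps, top 100 uM, n = 2.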
smiles,measurement,setting,value
Oc1ccccc1Br,outcome,[1],inactive
Nc1ccc2ccccc2c1,outcome,[2],inactive
c1nc[nH]n1,outcome,[2],inactive
CCCCC(CC)COP(=O)(Oc1ccccc1)Oc1ccccc1 (configuration not stated),outcome,[3],inactive
same,AC50,[2],16.6 µM (active)
same,AC50,[1],85.5 µM (active)
CCOC(=O)c1ccccc1C(=O)OCC,outcome,[2],inactive
same,outcome,[1],inactive
CCN(CC)c1ccccc1,outcome,[2],inactive
CC(Cc1ccc(OCC(=O)O)cc1)NCC(O)c1csc(C(F)(F)F)n1 (configuration not stated),outcome,[3],inactive
same,outcome,[2],inactive
same,outcome,[1],inactive
Nc1ccc(Cl)cc1,AC50,[3],5.62 µM (active)
same,AC50,[2],8.97 µM (active)
same,AC50,[1],8.49 µM (active)
same,outcome,[1],inactive
COCCOCCO,outcome,[2],inactive
same,outcome,[1],inactive
O=S(=O)(F)C(F)(F)C(F)(F)C(F)(F)C(F)(F)C(F)(F)C(F)(F)C(F)(F)C(F)(F)F,outcome,[1],inactive
Cc1ccc2c(c1N)C(=O)c1ccccc1C2=O,outcome,[1],inactive
c1ccc2c(c1)Nc1ccccc1S2,outcome,[3],inactive
same,AC50,[2],21.7 µM (active)
same,outcome,[1],inactive
Cc1c([N+](=O)[O-])cc2c(c1[N+](=O)[O-])C(C)(C)CC2(C)C,AC50,[1],82.3 µM (active)
O=c1ssc(Cl)c1Cl,AC50,[3],0.671 µM (active)
same,outcome,[2],inactive
same,outcome,[1],inactive
